RORg inh: ROR gamma (mouse) transcription inhibition; P51450; Drosophila S2 Gal4-RORgamma UAS-luciferase reporter, 20 h; Potency, µM (titrated, usually from 53.6 µM), inactives show at the highest dose activity change, negative = inhibition, actives largely listed as inhibitors; actives 5.4% (n = 310,000); note: nearly all actives have a fitted effect of over 60% in size
Target sequence (P51450 whole entry, looked up, the tested form may be a part): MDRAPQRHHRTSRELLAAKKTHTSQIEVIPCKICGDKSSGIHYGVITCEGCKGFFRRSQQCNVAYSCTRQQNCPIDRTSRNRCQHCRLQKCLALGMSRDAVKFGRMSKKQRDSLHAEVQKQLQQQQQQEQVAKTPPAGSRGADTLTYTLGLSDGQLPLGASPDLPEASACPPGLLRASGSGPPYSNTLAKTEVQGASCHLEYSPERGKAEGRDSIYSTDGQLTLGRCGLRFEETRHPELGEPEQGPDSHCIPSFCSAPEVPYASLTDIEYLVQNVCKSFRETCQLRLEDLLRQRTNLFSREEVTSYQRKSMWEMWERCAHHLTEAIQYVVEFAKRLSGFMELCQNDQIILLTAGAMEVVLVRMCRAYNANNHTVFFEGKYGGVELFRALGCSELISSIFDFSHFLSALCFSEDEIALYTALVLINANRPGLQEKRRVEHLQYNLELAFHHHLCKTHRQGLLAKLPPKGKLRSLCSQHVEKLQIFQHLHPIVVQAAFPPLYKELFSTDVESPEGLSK
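Drosophila S2 cells stably expressing Gal4-DBD/mouse RORγ fusion under metallothionein promoter plus UAS-luciferase; compound 1 h, then 700 uM CuSO4 induction for 20 h at ambient temperature; inhibition read as reduced luminescence.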
DT40 TDP1 no CPT: qHTS for Inhibitors of human tyrosyl-DNA phosphodiesterase 1 (TDP1): qHTS in cells in absence of CPT. DT40 Tdp1-/- hTDP1 cells, no CPT, ATP luminescence, 48 h. Potency, µM (titrated, usually from 46.2 µM), inactives show top-dose activity change, negative = growth inhibition, hits mostly inhibitors. actives 15% (n = 420,000); note: nearly all actives have a fitted effect of over 55% in size
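Growth kinetics read by CellTiter-Glo luminescence after ≥48 hr at 37 °C. Cells: DT40 Tdp1-/- stably carrying human TDP1, 400 per well, compound exposure in the absence of CPT (DMSO vehicle).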
Gal4-VP16 FLuc: counter-screen for ROR gamma inhibitors: Gal4-VP16 reporter | Drosophila S2 Gal4-VP16 UAS-luciferase, luminescence, 20 h | Potency, µM (top dose mostly 53.6 µM), without a hit: at the top dose activity, negative = inhibition, hits mostly inhibitors | actives 3.5% (n = 310,000);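 note: Gal4-VP16 expression switched on by copper sulfate through the metallothionein promoter; nearly all actives have a fitted effect of over 50% in size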
TDP1 block: inhibitors of human tyrosyl-DNA phosphodiesterase TDP1; recombinant TDP1, AlphaScreen DNA substrate cleavage; Potency, µM (titrated, usually from 130 µM), inactives show top-dose activity change, negative = inhibition, actives largely listed as inhibitors; actives 0.28% (n = 350,000); note: nearly all actives have a fitted effect of over 40% in size
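Steps: enzyme plus compound, 15 min RT; add biotin/phosphotyrosine-FITC oligonucleotide (15 nM final), react 5 min; add donor/acceptor beads (10 ug/ml final), 10 min; read AlphaScreen. Tdp1 at 1 nM final.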
TDP1 cell CPT: DT40-hTDP1 cell growth loss with CPT. chicken DT40 Tdp1-/-;hTDP1 cells + 20 nM CPT, ATP luminescence, 48 h. actives 12% (n = 420,000). AID 686979. Potency, µM (series often up to 46.2 µM), inactives show at the highest dose activity change, negative = growth inhibition, actives largely listed as inhibitors; note: nearly all actives have a fitted effect of over 55% in size
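Cell growth measured by CellTiter-Glo luminescence after a minimum 48 h, 37 C compound exposure with 20 nM CPT in Tdp1-knockout DT40 cells stably expressing hTDP1, seeded 400/well; qHTS titration format.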
Starred values were filed as active, the others as inactive; ? = inconclusive; / = not tested or not shown; [ ] = remark or other dose. Shown are actives, neighbours in structure and some others; about 19% of the full set was active somewhere. Calls come from the whole dose curve; as a rule, active = well fitted curve in the direction sought with a large enough effect; inconclusive = small, poorly fitted or top-dose-only effect, or another doubt; inactive = no such curve, though single readings can be large; an effect the other way counts as inactive or inconclusive. % is set by controls: 0 for no effect and ±100 for the full control effect; potency is the fitted concentration of half-maximal effect.

SMILES	RORg inh	DT40 TDP1 no CPT	Gal4-VP16 FLuc	TDP1 block	TDP1 cell CPT
CC(=O)Oc1cc2c3c(c1)/C(=C1/SC(=S)NC1=O)C(=O)N3C(C)(C)C=C2C	-4%	-24%	-16%	15%	-11%
CC(C)(C)OC(=O)N1CCC[C@H]1C(O)(c1ccccc1)c1ccccc1	-18%	/	5%	3%	/
CC(=O)N1CC(C)Sc2ccc(S(=O)(=O)NCCc3ccc(C)cc3)cc21 (configuration not stated)	-12%	7.3µM*	?	-1%	18µM*
O=C(CN(C(=O)c1ccc(Cl)cc1)N1C(=O)C2CCCCC2C1=O)c1ccc(Cl)cc1 (configuration not stated)	2%	-16%	1%	-5%	1%
Cc1ccc2c(Cl)cc(Cl)c(OCC(=O)Nc3cccc(S(=O)(=O)N(C)C)c3)c2n1	5µM*	21µM*	10µM*	2%	?
COc1ccc(-c2nc3ccccc3n2OCC(=O)O)cc1	?	-25%	13µM*	3%	-1%
CCC(=O)N[C@@H]1Cc2ccccc2[C@@H](c2ccccc2)C1	-38%	?	8.9µM*	-4%[56.1 µM]	?
O=C(NC(=S)Nc1ccc(NC(=O)c2ccco2)cc1)c1ccccc1	-21%	-12%	-5%	0%	-10%
CC(C)(C)C(=O)NNc1nc(-c2ccccc2)c2cc(Br)ccc2n1	-18%	13µM*	4%	-5%	16µM*
O=C(COC(=O)c1ccc(F)cc1Cl)Nc1cccc(S(=O)(=O)N2CCOCC2)c1	/	-37%	/	1%	-17%
Cc1cccc(C)c1NC(=O)CCCCCNS(=O)(=O)c1ccccc1	-8%	?	-1%	5%	?
COc1ccc(/C=C2\CCC(C3CCCC3)C2=O)cc1Cn1cccn1 (configuration not stated)	-13%	?	?	5%	18µM*
Cc1ccn2c(=O)c(NC(=O)c3cccc([N+](=O)[O-])c3C)c(C)nc2c1	/	18µM*	/	8%	15µM*
COc1cc(NS(=O)(=O)c2ccc(N/C=C\C(=O)c3ccc(F)cc3)cc2)nc(OC)n1	24%	-7%	4%	0%	3%
Cc1ccc(/C=N/N2CCN(Cc3ccccc3)CC2)o1	-3%	-6%	-30%	9%	-18%
CCOC(=O)N1CCC(NC(=O)C2CCCN(c3nc4ccccc4o3)C2)CC1 (configuration not stated)	?	-18%	-10%	5%	-9%
Cc1ccc(C)c(Nc2nn3c(=O)c4ccc(C(=O)NCc5ccccc5)cc4nc3s2)c1	/	7.3µM*	/	6%	5.2µM*
COc1cc(OC)c(N(C)S(=O)(=O)c2cccc(C(=O)OCC(=O)c3c[nH]c4ccccc34)c2)cc1Cl	8%	23µM*	5%	7%	?
CNc1nc(NCCCN2CCCC2=O)c2sccc2n1	/	-2%	/	/	2%
Cc1ccc(C(=O)Nc2nnc(SCC(=O)N3CCCc4ccccc43)s2)cc1	0.5µM*	?	1.3µM*	2%	6%
Cc1ccc(CNC(=O)c2ccc3c(c2)CCN3S(=O)(=O)c2ccccc2)cc1	/	?	/	7%	?
O/N=C1\CC/C(=N\O)c2nn(-c3ccc(Cl)cc3Cl)nc21	?	?	-4%	3%	26µM*
CCCN1Cc2cccc(C(=O)NCc3ccccc3OC)c2C1=O	?	-27%	-6%	4%	-23%
O=C(C[C@H]1C[C@H](C(=O)N2CCOCC2)[C@@]2(CCC3CCCC3)c3[nH]c4cc(-c5ccco5)ccc4c3CCN2C1=O)NCCC1=CCCCC1	/	21µM*	/	1%[56.1 µM]	?
CCc1ccc(/C=C2/SC(=S)N(CCC(=O)Nc3cccc(C(=O)O)c3)C2=O)cc1	?	23%	-17%	28µM*	0%
SMILES	RORg inh	DT40 TDP1 no CPT	Gal4-VP16 FLuc	TDP1 block	TDP1 cell CPT
CSc1oc(-c2ccc(F)cc2)nc1S(=O)(=O)c1ccc(Br)cc1	/	?	/	-3%	?
CC1=C(C)CC(C(=O)Nc2cccc(Cl)c2)C(C(=O)O)C1 (configuration not stated)	13%	-8%	11%	2%	?
COc1ccc(OC)c(-c2csc(NC(=O)c3ccc4c(c3)OCO4)n2)c1	38%	15µM*	-1%	5%	?
COc1ccc(-c2cc(C(F)(F)F)n3nc(C(=O)N4CCCC4)cc3n2)cc1	-5%	-20%	2%	1%	-29%
CC(=O)Nc1cccc(C(=O)Nc2cccc(S(=O)(=O)NCc3ccco3)c2)c1	/	6%	/	3%	?
CN(CCCC1CCCC1)C(=O)c1cc(COc2ccc(F)c(F)c2)on1	?	-25%	2%	/	?
CN(C(=O)C1CCN(S(=O)(=O)c2cccc3nonc23)CC1)C1CCCCC1	1%	-13%	3%	0%	-23%
O=C(CCC1CCCCC1)NCCN1C2=NC[C@@H](Cc3ccccc3)N2C[C@H]1Cc1ccc(O)cc1	10µM*	16µM*	8.9µM*	1%	16µM*
Cn1c(N=Nc2ccccc2)nc2ccccc21	0.71µM*	7.3µM*	1.3µM*	5%	8.2µM*
COCCNC(=O)c1ccc(-c2csc(C)n2)cc1	-9%	3%	-3%	0%	-2%
COc1cc(C=O)ccc1OCc1ccccc1Br	10µM*	?	11µM*	-3%	5%
CCOC(=O)c1cc(OC(=O)c2ccccc2OC)n(-c2ccccc2)n1	21%	-8%	2%	1%	-18%
Cc1ccccc1OCC(=O)Nc1ccc2nc(SCC(=O)N(C)c3ccccc3)sc2c1	/	10µM*	/	3%	18µM*
Cc1ccc(-c2nnc(Nc3ccc(Br)cc3)c3ccccc23)cc1S(=O)(=O)N1CCN(C)CC1	/	18µM*	/	9%	12µM*
O=C(CC1SC(=NCC2CCCO2)NC1=O)Nc1cccc2ccccc12 (configuration not stated)	19%	4%	-15%	-8%	9%

Source: PubChem BioAssay (National Center for Advancing Translational Sciences (NCATS))
